# Screens deposited in PubChem BioAssay by several laboratories.
# DYRK1A inh = Dyrk1A (rat) kinase inhibition; hit rate 0.43% among 310,000; AID 504441; Q63470; ADP-Glo luminescence, NFATc1 peptide; inhibition, % at 12.5 µM; in the data active = inhibition above about 50%;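 note: plate controls were vehicle with enzyme for no effect and no enzyme for full effect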
# HSF1 inh = HSF1 inhibition | NIH3T3-HGL HSE-luciferase, MG132-induced, luminescence 8 h; stronger effect = lower value | activity change, negative = inhibition, % at 7.5 µM (by protocol) | hit rate 0.77% among 300,000;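 active = more than half of replicate wells show activity change below -50%, luminescence cut by over half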;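 note: luciferase reports HSF-1 transcriptional activity via heat shock element; 0% = median of DMSO wells and -100% = zero luminescence signal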
# NPR1 activator = GC-A (human) enzyme activation | P16066 | hit rate 0.14% among 370,000 | AID 1671463 | activation, % at 10 µM | HEK293 GC-A cells, cGMP TR-FRET, EC30 ANP; 0% at EC30 ANP, 100% saturating ANP; in the data active = activation above about 40%
# HSF-1 act = increases HSF-1 driven luciferase reporter signal; activation, % at 9 µM; hit rate 1.7% among 300,000; AID 504408; NIH3T3-HGL HSF-1 luciferase reporter, MG132, 8 h; 100% = twice DMSO control signal;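 active = mean replicate activation of at least 50% with a set share of replicates each reaching 50%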;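 note: 0% = median of the neutral control wells and 100% = twice that signal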
# aDG glyco act = alpha-DG glycosylation activation; Pro5-aDG cells, alpha-DG glycosylation AlphaScreen (IIH6); 0% Pro5, 100% B10-LARGE cell signal; hit rate 0.22% among 360,000; activation, % at 10 µM;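 active = activation of at least 8% versus controls, or a plate z-score of at least 8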;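 note: Pro5 are CHO cells carrying HIG-tagged alpha-DG that lacks glycosylation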
# GC-B act = GC-B (human) receptor activation | AID 1920062 | hit rate 0.11% among 370,000 | activation, % at 10 µM | HEK293-GC-B cells, CNP EC30, cGMP TR-FRET; 0% at EC30 CNP, 100% saturating CNP | P20594;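 active = activation at 10 µM reaching about 35% in either raw or pattern-adjusted values, limit read from the data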
# Target sequence (P20594 whole entry, looked up): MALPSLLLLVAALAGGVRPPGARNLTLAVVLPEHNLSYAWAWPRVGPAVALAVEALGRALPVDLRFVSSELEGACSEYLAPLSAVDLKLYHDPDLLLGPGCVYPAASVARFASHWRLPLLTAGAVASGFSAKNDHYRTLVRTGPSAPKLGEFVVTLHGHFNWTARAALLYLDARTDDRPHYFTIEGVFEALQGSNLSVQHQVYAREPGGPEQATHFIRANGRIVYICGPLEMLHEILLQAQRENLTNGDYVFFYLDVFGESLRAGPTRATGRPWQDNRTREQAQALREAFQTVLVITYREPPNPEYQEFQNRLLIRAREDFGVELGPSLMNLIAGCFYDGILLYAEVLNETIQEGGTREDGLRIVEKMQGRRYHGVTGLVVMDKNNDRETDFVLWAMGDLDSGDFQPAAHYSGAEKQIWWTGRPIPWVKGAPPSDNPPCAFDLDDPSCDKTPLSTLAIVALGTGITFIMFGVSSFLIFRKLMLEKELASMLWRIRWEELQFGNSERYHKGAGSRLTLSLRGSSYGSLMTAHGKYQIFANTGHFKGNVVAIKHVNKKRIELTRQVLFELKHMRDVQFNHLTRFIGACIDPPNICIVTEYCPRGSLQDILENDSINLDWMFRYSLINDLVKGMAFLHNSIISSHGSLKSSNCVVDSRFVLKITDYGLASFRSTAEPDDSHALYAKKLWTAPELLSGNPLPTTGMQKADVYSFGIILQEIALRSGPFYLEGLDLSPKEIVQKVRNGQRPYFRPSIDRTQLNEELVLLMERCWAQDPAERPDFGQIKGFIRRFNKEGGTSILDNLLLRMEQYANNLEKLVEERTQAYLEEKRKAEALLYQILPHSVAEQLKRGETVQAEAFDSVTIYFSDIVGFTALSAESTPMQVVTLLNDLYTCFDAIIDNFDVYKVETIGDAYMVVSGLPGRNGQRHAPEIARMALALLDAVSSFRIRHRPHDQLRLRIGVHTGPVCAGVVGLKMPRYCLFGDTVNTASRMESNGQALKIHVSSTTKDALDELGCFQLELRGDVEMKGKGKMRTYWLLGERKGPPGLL
# Active calls of the source: *; ? = inconclusive; · = no result given; ! = not confirmed by another sample. A selection: hits, their analogues and other compounds. The true share with any hit is near 2.5%.
SMILES,DYRK1A inh,HSF1 inh,NPR1 activator,HSF-1 act,aDG glyco act,GC-B act
Cc1ccc(S(=O)(=O)NNC(=O)c2sccc2-n2cccc2)cc1,0.7,7.8,-5.0,23.9,-0.1,-1.1
CCCc1cc2c(=O)c(-c3ccc4c(c3)OCCO4)coc2cc1OC(=O)c1ccco1,-4.8,32.5,-0.7,64.5*,0.1,-3.9
O=[N+]([O-])c1ccc(Nc2ccc(N3CCOCC3)cc2)c([N+](=O)[O-])c1,-3.2,4.8,-3.9,-1.6,-0.3,-11.8
CCC(C(=O)Nc1ccc2c(c1)OCCO2)n1nnc2ccccc2c1=O (stereo unspecified),·,10.5,-2.8,12.4,-0.4,1.6
NC(=O)N/N=C/c1cccc(OCc2ccc(F)cc2)c1,0.5,-73.6*,1.9,-78.4,1.3,0.5
O=C(NCc1ccc2c(c1)OCO2)c1cc(-c2ccc(Cl)cc2Cl)on1,-0.3,-1.2,-7.2,8.7,-0.1,-7.5
O=C(c1ccco1)N1CCN(c2ccc(Cl)c(Cl)c2)CC1,3.9,58.3,2.5,99.0*,0.6,-7.1
CCOc1ccc2[nH]c(C(=O)N/N=C/c3ccccc3OC)cc2c1,6.0,-13.7,-8.1,-5.6,-0.1,-7.3
Cc1cccc(C)c1NC(=O)C(c1ccccc1)n1c(-c2ccccc2)nc2ccccc21 (stereo unspecified),·,·,-18.9,·,0.2,-11.8
Cc1ccc(S(=O)(=O)CCc2nc3ccccc3[nH]2)cc1,-5.4,-0.5,-3.1,-11.6,0.4,2.8
COC(=O)C1CN(C(=O)COc2ccccc2C)c2ccccc2O1 (stereo unspecified),0.2,-0.5,-5.7,3.5,0.1,-0.8
Oc1ccccc1C=NNc1nc2ccccc2s1,·,·,1.1,·,-0.2,-7.3
CCCN1CCN(CCCNC(=O)c2cc3c(=O)n(C)c4ccccc4c3n2C)CC1,22.0,9.0,5.2,11.3,-0.1,0.9
CCn1c(C)cc(/C=C2/NC(=O)N(Cc3ccccc3F)C2=O)c1C,-2.5,0.5,14.6,16.4,-0.3,18.4
COc1ccccc1C(=O)/C=C/c1ccc(N2CCCCC2)c([N+](=O)[O-])c1,-0.6,2.6,4.6,9.7,-0.1,4.6
Oc1ccccc1C1CC(c2cccs2)=NC(c2ccc(Cl)cc2)N1 (stereo unspecified),-8.5,23.7,-6.9,34.9,-0.4,-7.8
CC(C)(C)c1ccc(/C=N/NC(=S)NC2CCCCC2)cc1,0.5,23.7,-1.3,55.8*,2.6,6.8
CCN1C(=O)N/C(=C/c2ccc(C)o2)C1=O,0.2,-13.6,5.6,-12.8,-0.4,-2.7
COc1ccccc1NC(=O)CCCC(=O)OCC(F)(F)C(F)F,-0.6,-18.1,-1.4,-29.3,-0.1,-3.3
Nc1cc(=O)[nH]c(SCc2cccc(Cl)c2)n1,-0.7,·,-2.1,·,-0.2,-3.7
CCN(CC)CCOc1ccc(/C(=C(/Cl)c2ccccc2)c2ccccc2)cc1,4.4,17.7,2.4,67.4*!,0.6,-3.7
COc1cccc(/C=N/Nc2nc(-c3cccnc3)nc3ccccc23)c1,·,1.4,1.5,1.4,-0.1,3.5
O=C(NCCC(=O)N1CCC2(CC1)NCCc1[nH]cnc12)c1cccc(C(F)(F)F)c1,-3.7,-4.1,7.9,10.0,-0.1,-0.2
Cc1cc(C)n(C(=O)c2ccc(S(=O)(=O)N3CCOCC3)cc2)n1,-5.2,1.3,0.6,-10.0,-0.2,1.1
CCn1cc(C(=O)NCCCN2CCC(C)CC2)c(=O)c2cc(S(=O)(=O)N3CCOCC3)ccc21,-3.6,-3.1,2.9,0.0,0.1,0.5
SMILES,DYRK1A inh,HSF1 inh,NPR1 activator,HSF-1 act,aDG glyco act,GC-B act
CSc1ncccc1C(=O)OCC(=O)c1cc(C)n(CC2CCCO2)c1C (stereo unspecified),-5.3,-52.0*,-0.3,-58.1,0.0,4.9
O=[N+]([O-])c1nn(-c2ccc(Cl)cc2)n(O)c1=NCc1cccnc1,1.4,9.8,40.8*,32.2,0.0,-6.7
Cc1ccc(-n2cnc3sc(C)c(C)c3c2=O)cc1,-4.7,22.5,-3.4,59.5*,-0.1,6.9
CCC(C)NC(=O)C1(C)CCC(=O)N1Cc1ccccc1OC (stereo unspecified),-3.4,-74.5*,-3.8,-80.1,0.0,3.7
c1cncc(-c2nnc(SCc3nc4ccccc4[nH]3)o2)c1,-4.7,-67.9*,3.1,-72.3,0.0,7.3
Cc1ccc(/C=c2\s/c(=C(/C#N)C(=O)N3CCCC3)n(Cc3ccco3)c2=O)s1,-0.4,50.3,1.8,90.1*,-0.2,-6.5
O=c1c(-c2ccc(O)cc2)coc2cc(OC3OC(CO)C(O)C(O)C3O)cc(O)c12 (stereo unspecified),-10.9,8.1,-3.0,7.3,-0.1,3.0
C/C(=N\O)c1ccc2c3c([nH]c2c1)CCCC3,8.7,60.7,3.6,93.0*,0.0,7.0
COc1ccc(CC(=O)Nc2ccccc2C(=O)N2CCCC2)cc1,-8.8,-0.7,-1.1,-5.2,-0.1,2.8
O=[N+]([O-])c1ccc(-n2nnnc2-c2ccccc2)c([N+](=O)[O-])c1,4.3,243.8,-1.1,231.0*,1.5,6.2
Cc1cnc(-c2nnc(N(C)C(=O)c3cccnc3)s2)cn1,-4.2,-5.8,-0.8,-1.5,-0.3,2.9
Cc1cc(C)cc(OCC(O)CN2C(=O)NC(C)(C)C2=O)c1 (stereo unspecified),-14.3,35.6,2.7,64.1*,0.1,-0.2
CCN(CC)c1ccc(/C=C(\C#N)c2ccccn2)cc1,1.6,-58.3*,·,-64.0,-0.2,·
C=CCC(Nc1ccccc1)c1ccc(OC)c(OC)c1 (stereo unspecified),·,-62.8*,·,-71.4,·,·
Cc1cc2oc3c(c(=O)c2cc1C)C(c1ccc(C(C)C)cc1)N(CCCN1CCOCC1)C3=O (stereo unspecified),11.1,32.7,2.5,58.3*,0.2,0.5
O=[N+]([O-])c1nn(-c2ccc3c(c2)OCCO3)n(O)c1=NCc1ccc(F)cc1,5.2,22.7,0.7,54.1*,1.1,4.4
CCCCNC(=O)C1c2ccccc2Oc2ccccc21,0.5,-11.4,-9.3,-14.8,-0.1,-7.3
CN=c1scc(-c2cccs2)n1/N=C/c1ccc(O)c(O)c1O,16.5,?,10.6,-51.2,-0.4,2.2
COc1ccc(CNc2nc3ccccc3n2CCN2CCCCC2)c(OC)c1,5.5,31.1,-1.8,73.5*,-0.5,-4.5
COCCN(C(=S)Nc1ccc(OC)c(Cl)c1)C1CCN(C(C)=O)CC1,·,·,0.6,·,-0.3,3.8
Cc1cccc(NC(=O)c2nc[nH]c2C(=O)Nc2cccc(C)c2)c1,-1.4,21.6,0.9,53.4*,-0.3,-5.6
Cc1ccc(-c2csc3nc[nH]c(=O)c23)cc1,19.5,-4.4,-1.9,7.7,-0.2,1.5
C=C(C)Cn1c(NCCC)nc2c1c(=O)n(C)c(=O)n2C,4.1,-53.4*,20.2,-63.8,0.2,22.7
